From PubChem BioAssay
Jurkat NFkB inh = inhibitors of the PMA/ionomycin-induced NF-kB reporter in Jurkat cells. PMA/ionomycin-induced NF-kB luciferase reporter, luminescence. inhibition, % at 4 µM. actives 0.53% (n = 330,000). AID 435003; in the data active = inhibition above about 50%
F508del corr = CFTR F508del correction in bronchial cells. CFBE cells, YFP halide quenching; stimulated with forskolin plus potentiator P3; % fluorescence drop versus neutral controls. activity (quench increase), % at 7.58 µM. actives 0.36% (n = 350,000);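 active = mean added fluorescence quench of at least 8% versus neutral control, with both replicates also reaching 8%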;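 also: cells transiently co-express mutant CFTR-F508del with the halide-sensitive YFP; corrector assay measuring rescue of mutant channel to the surface after 24 h compound exposure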
HIF activator = HIF pathway transcriptional activation. U2OS HRE-luciferase reporter, luminescence; normalized: DMSO 0%, desferrioxamine 100%. activation, % at 7.5 µM (by protocol). actives 0.32% (n = 300,000);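 active = mean activation of at least 10% of the iron chelator positive control signal, with at least half of replicates also reaching 10%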
697 NFkB inh = lowers PMA/ionomycin-induced NF-kB signal in 697 B cells; AID 435022; inhibition, % at 4 µM; 697 B-cell NF-kB luciferase reporter, 16 h; actives 0.33% (n = 330,000); in the data active = inhibition above about 35%
697 NFkB conf = lowers PMA/ionomycin-induced NF-kB signal in 697 B cells; shares compounds with 697 NFkB inh; 697 B-cell NF-kB luciferase, 16 h; inhibition, % at 4 µM; actives 35% (n = 2,000); in the data active = inhibition mostly above about 28%, no sharp cut-off; inactive = mostly below about 22%
Of the large screens only hits and unclear results are named; the others gave an inactive call (follow-up assays come after a bar, where shown). Sampled rows, rich in hits. Any-hit rate of the full collection: about 0.93%.

CCOC(=O)c1sc(NC(=S)NC(=O)C23CC4CC(CC(C4)C2)C3)cc1C	none
CC(=O)Nc1ccc(S(=O)(=O)Oc2ccc3c(c2)C(C)=CC(C)(C)N3)cc1	none (no result: F508del corr) | 697 NFkB conf inactive
COc1ccc(NC(=O)c2cc(CC(C)C)nc3ccccc23)cc1	none (no result: F508del corr) | 697 NFkB conf inactive
CCCCOc1ccc(OC(=O)c2cccnc2)cc1	none (no result: F508del corr)
CCC(=O)N1[C@H](CN(C)C(=O)c2ccccc2F)[C@@H](c2ccccc2)[C@@H]1CO	none (no result: Jurkat NFkB inh, HIF activator, 697 NFkB inh)
COc1cc2c(cc1OC)-c1cc(N3CCc4ccccc43)nc(=O)n1CC2	697 NFkB inh 35 | 697 NFkB conf inactive
CC1CN/C(=C\C(=O)c2ccccc2)C(=O)N1 (stereo not drawn)	none (no result: F508del corr)
COc1ccc(-c2nsc3c(N4CCCC4)ncnc23)cc1	none (no result: F508del corr) | 697 NFkB conf inactive
Cc1cc(C)c2c(N)c(C(=O)Nc3ncc(C)s3)sc2n1	none (no result: F508del corr, HIF activator) | 697 NFkB conf inactive
O=C(CCCN1C(=O)/C(=C/c2ccccc2Cl)SC1=S)NNC(=O)c1ccc(Cl)cc1Cl	697 NFkB inh 60 | 697 NFkB conf 39
Cc1cnc(NC(=O)c2cc3c(s2)CCCC3)s1	none (no result: F508del corr) | 697 NFkB conf inactive
C[C@@H]1CN([C@H](C)CO)S(=O)(=O)c2ccc(C#CC3CCCC3)cc2O[C@H]1CN(C)Cc1cccnc1	none (no result: Jurkat NFkB inh, HIF activator, 697 NFkB inh)
O=C(O)c1cccc(Nc2ncnc3sccc23)c1	697 NFkB inh 52.3 | 697 NFkB conf inactive
COc1cc(/C(C)=N/NC(=S)NC(C)C)cc(OC)c1OC	none (no result: F508del corr)
O=C(CCN1C(=O)/C(=C/c2ccc(Cl)cc2)SC1=S)Nc1ccc(C(=O)O)cc1	none
Cc1nc(N2CCC(C)CC2)c2c(C)c(C(=O)O)sc2n1	697 NFkB inh 35 (no result: F508del corr) | 697 NFkB conf inactive
O=C(NC(Cc1c[nH]c2ccccc12)C(=O)Nc1ccc(OC(F)(F)F)cc1)c1cccs1 (stereo not drawn)	none | 697 NFkB conf inactive
CC(=O)Nc1ccc(/C(C)=N/Nc2nc(Nc3ccccc3)nc(N3CCOCC3)n2)cc1	697 NFkB inh 53 | 697 NFkB conf inactive
CN(C)C(=O)C[C@@H]1C[C@H]2c3cc(NC(=O)C4CCOCC4)ccc3O[C@H]2[C@H](CO)O1	none (no result: Jurkat NFkB inh, HIF activator, 697 NFkB inh)
O=C(C[C@@H]1CC[C@H]2[C@@H](COC[C@@H](O)CN2Cc2ccc3c(c2)OCO3)O1)Nc1ccc(-c2ccccc2)cc1	none (no result: Jurkat NFkB inh, HIF activator, 697 NFkB inh)
O=C(c1ccc(Cn2c(=S)[nH]c3cc4c(cc3c2=O)OCO4)cc1)N1CCN(c2ncccn2)CC1	697 NFkB inh 55.6 (no result: F508del corr) | 697 NFkB conf inactive
CCOc1ncccc1C(=O)Nc1nnc(C2CC2)s1	697 NFkB inh 39 | 697 NFkB conf inactive
Cc1cc(C)cc(NC(=O)c2nnn(Cc3cc(C)ccc3C)c2N)c1	697 NFkB inh 37.7 (no result: F508del corr) | 697 NFkB conf 28.5
C[C@H](CO)N1C[C@H](C)[C@H](CN(C)Cc2ccc(C(=O)Nc3ccccc3N)cc2)Oc2c(NS(=O)(=O)c3cccs3)cccc2C1=O	none (no result: Jurkat NFkB inh, HIF activator, 697 NFkB inh)
COc1ccc(NC(=O)N(C)C[C@H]2Oc3ccc(NC(=O)NC4CCCCC4)cc3CC(=O)N([C@@H](C)CO)C[C@H]2C)cc1	none (no result: Jurkat NFkB inh, HIF activator, 697 NFkB inh)
COc1ccc(/C=C2\N=C(SC)N(c3ccccc3OC)C2=O)cc1	none | 697 NFkB conf inactive
O=C(N[C@H]1CC[C@H](CCn2cc(C3(O)CCCC3)nn2)O[C@H]1CO)C1CCC1	none (no result: Jurkat NFkB inh, HIF activator, 697 NFkB inh)
Cc1ccc(CSCCNC(=O)c2ccc(C)cc2)cc1	none
O=C(COc1ccc2ccc(=O)oc2c1)NCCN1CCOCC1	none (no result: Jurkat NFkB inh, HIF activator, 697 NFkB inh)
O=C(/C=C/c1ccc(O)c(O)c1)c1ccccc1O	none | 697 NFkB conf inactive
O=C(Nc1ccc(NS(=O)(=O)c2ccccc2)cc1)c1ccc(Cl)cc1	none
O=C(C[C@H]1CC[C@H](NC(=O)c2ccccc2)[C@H](CO)O1)NCc1ccncn1	none (no result: Jurkat NFkB inh, HIF activator, 697 NFkB inh)
Cc1ccc(Nc2nc(N/N=C\c3ccc4c(c3)OCO4)nc(N3CCOCC3)n2)cc1	697 NFkB inh 56 | 697 NFkB conf 42
C[C@H]1CN([C@@H](C)CO)C(=O)Cc2cc(NS(=O)(=O)c3cccs3)ccc2O[C@H]1CN(C)S(=O)(=O)c1cccs1	none (no result: Jurkat NFkB inh, HIF activator, 697 NFkB inh)
